Results taken from PubChem BioAssay (NCI).
“And” between values parts separate entries of the source, which are not always exact repeats. Equal values may be shown once. About 83,000 compounds went through this panel and 20% of them were active in at least one assay; those are over-represented in the sample as a whole.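 Single-concentration screen, 48 h exposure, 96-well plates. Endpoint: percent growth. Below 10 = active.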 Unmarked numbers belong to inactive results. The source made the active and inactive calls.

Test system: HL-60(TB) leukemia
Experiment: NCI-60 one-dose screen, 48 h (100 = growth as untreated, 0 = no growth, -100 = all killed)
Details: 10 µM unless noted

For `COc1cc(/C=C/C(=O)c2ccc(O)c(CN3CCN(c4cc5c(cc4F)c(=O)c(C(=O)O)cn5C4CC4)CC3)c2)cc(OC)c1OC`, the growth was 7.35% (active).
For `COc1cc(/C=C/C(C)=O)ccc1O`, the growth was 81% and 77.8%.
With `COc1cc(-c2nn(-c3cccc(NC(=O)c4ccccc4)c3)cc2-c2ccncc2)ccc1Cl` the growth was -18.8% (active).
With `O=[N+]([O-])c1ccc(N2CCN(Cc3ccccc3)CC2)c2c1no[n+]2[O-]` the growth was -33.2% (active).
For `O=C(CSc1nc2ccc([N+](=O)[O-])cc2[nH]1)Nc1cccc(C(F)(F)F)c1`, the growth was 0.11% (active).
With `CCN1C(=O)N(CC)C2C1NN=c1s/c(=C\c3cccnc3)c(=O)n12` (stereo not given) the growth was -27.5% (active).
With `O=c1[nH]c(=O)n(C2OC(CO)C(O)C2O)cc1I` (stereo not given) the growth was 77.5% and 86.6%.
For `COc1cccc(-c2nn(-c3ccccc3)cc2-c2ccnc(NCCNC(=O)Nc3ccc(Cl)c(Cl)c3)c2)c1`, the growth was 0.89% (active).
For `CC(C)C(=O)Nc1ccc([N+](=O)[O-])c(C(F)(F)F)c1`, the growth was 91.1% and 98.3%.
In the case of `Nc1nc2ccccc2c2c1S(=O)(=O)c1ccc(Cl)cc1C2=O`, the growth is reported as -24.2% (active).
In the case of `CC(C)OC(=O)c1ccc2[nH]c(O)c(C(=Nc3ccc(N(C)C(=O)CN4CCN(C)CC4)cc3)c3ccccc3)c2c1`, the growth is reported as -50.2% (active).

Point of comparison: `Cc1cc(-c2cc(C)c(N)cc2C)c(C)cc1N`, growth 90.2%. Against it:
- C=C[C@@H]1C[C@@H]2Cc3cc(Cl)ccc3N1O2 — lower, 13.8%
- COc1cc(OC)cc(C2=C3CC[C@@H]4[C@H](CC[C@]5(C)C(=O)CC[C@@H]45)C3=CC3C(O)c4cccnc4N4C(=O)COC234)c1 (stereo not given in full) — higher, 98%
- C=CC(=O)NC(=O)Nc1ccccc1Cl — lower, 33.4%
- N#Cc1c(NC(=O)c2ccco2)[n+]([O-])c2ccccc2[n+]1[O-] — lower, 81.4%
- COC(=O)CNC(=O)[C@@H](OC)[C@@H]1Cc2cc3cc(OC4CC(OC5CC(O)C(O)C(C)O5)C(O)C(C)O4)c(C)c(O)c3c(O)c2C(=O)[C@H]1OC1CC(OC2CC(OC3CC(C)(O)C(O)C(C)O3)C(O)C(C)O2)C(O)C(C)O1 (stereo not given in full) — lower, 41%
- CN1CCc2c(Sc3ccc(C(=O)NO)cc3)c3ccccc3n2C1 — lower, 60.3%
- COc1ccc(C2=CC(c3ccc(Oc4ccnc5cc(Cl)ccc45)c(OC)c3)c3c(nc(OC)[nH]c3=O)N2)cc1 (stereo not given) — lower, 85.7%
- O=C1CC(=NCC(=O)n2c(-c3ccccc3)nc3ccccc32)NN1 — higher, 107%
- CN(C)c1ccc(/C=C/C(=O)c2ccc(-n3cc(CN4CCN(c5cc6c(cc5F)c(=O)c(C(=O)O)cn6C5CC5)CC4)nn3)cc2)cc1 — lower, 84.6%
- NC(N)=N/N=C/c1ccc(-c2ccc(-c3ccc(Cl)cn3)s2)cc1 — higher, 97.8%
- CC1(c2ccccc2O)NN=C(/N=C/c2cccc([N+](=O)[O-])c2)N1C(Cc1c[nH]c2ccccc12)C(=O)O (stereo not given) — higher, 120%
- CCc1ncnc2c1ccn2C(C)c1ccc(OC)c(F)c1 (stereo not given) — lower, 31.7%
- Cc1ccc(C2CC(c3ccc(Nc4nc(NCCO)nc(NCCO)n4)cc3)=NN2c2ccc(Cl)cc2)cc1 (stereo not given) — lower, 80.7%
- CCc1cc2c(c3ccc(C(=O)CBr)cc13)CCCC2 — higher, 97.7%
- N#C/C(=C/c1ccc([N+](=O)[O-])cc1)n1nnc2cc(F)c(F)cc21 — lower, 62.7%
- CCn1c(Sc2nnc(NC(=O)CCN3CCCC3)s2)nc2c1c(=O)n(C)c(=O)n2C — higher, 104%
- CCOc1ccc(-c2nonc2NC(=O)c2cccc(C)c2)cc1OCC — lower, 73%
- COC(=O)c1c2c(c(C)[n+]([O-])c1C)C(=O)C(NCc1ccc(Cl)cc1)=CC2=O — lower, 80.3%
- CCOC(=O)c1c(C)oc2ncnc(N3CCN(C(=S)Nc4ccccc4)CC3)c12 — higher, 94.7%
- COC(=S)SCN(CSC(=S)OC)c1ccc(Cl)cc1 — higher, 90.4%
- CCOC(=O)c1cnc2ccccc2c1Cl — higher, 122%
- CCCc1ccnc(NS(=O)(=O)c2ccc(N)cc2)n1 — lower, 24.7%
- COC(=O)CCOc1ccccc1 — higher, 102%
- O=P(O)(O)OCC(O)CO (stereo not given) — higher, 97.7%
- CC(CN(C)C)CN1c2ccccc2CCc2ccccc21 (stereo not given) — higher, 108%
- COc1cc(-c2nc(/C=C3/C(=O)Nc4ccccc43)c3ccccn23)cc(OC)c1OC — lower, 89.6%
- CC1=CC[C@@H]2C(C)(C)[C@@H](O)CC[C@@]2(C)[C@@H]1COc1ccc2ccc(=O)oc2c1 — lower, 76.7%

With `Cc1cc2c([nH]1)CSc1cc(S(=O)(=O)c3ccccc3)c(=O)[nH]c1-2` the growth was 27.7% [100 µM].
